This is a sample that favours compounds with a hit; in the whole collection about 3.3% have one here.
Tau fil binding – tau filament binding; P10636; 71,000 tested, 2% active; Potency, µM (doses to about 57.1 µM), for inactives: at the highest dose activity change, negative = inhibition; recombinant tau filaments, thioflavin S fluorescence, 15 h; filaments grown with octadecylsulfate alongside compound;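 note: potency is the fitted concentration of half-maximal effect; % is set by controls: 0 for no effect and ±100 for the full control effect; actives lower thioflavin S fluorescence by blocking filaments or displacing dye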
Target sequence (P10636 whole entry, looked up): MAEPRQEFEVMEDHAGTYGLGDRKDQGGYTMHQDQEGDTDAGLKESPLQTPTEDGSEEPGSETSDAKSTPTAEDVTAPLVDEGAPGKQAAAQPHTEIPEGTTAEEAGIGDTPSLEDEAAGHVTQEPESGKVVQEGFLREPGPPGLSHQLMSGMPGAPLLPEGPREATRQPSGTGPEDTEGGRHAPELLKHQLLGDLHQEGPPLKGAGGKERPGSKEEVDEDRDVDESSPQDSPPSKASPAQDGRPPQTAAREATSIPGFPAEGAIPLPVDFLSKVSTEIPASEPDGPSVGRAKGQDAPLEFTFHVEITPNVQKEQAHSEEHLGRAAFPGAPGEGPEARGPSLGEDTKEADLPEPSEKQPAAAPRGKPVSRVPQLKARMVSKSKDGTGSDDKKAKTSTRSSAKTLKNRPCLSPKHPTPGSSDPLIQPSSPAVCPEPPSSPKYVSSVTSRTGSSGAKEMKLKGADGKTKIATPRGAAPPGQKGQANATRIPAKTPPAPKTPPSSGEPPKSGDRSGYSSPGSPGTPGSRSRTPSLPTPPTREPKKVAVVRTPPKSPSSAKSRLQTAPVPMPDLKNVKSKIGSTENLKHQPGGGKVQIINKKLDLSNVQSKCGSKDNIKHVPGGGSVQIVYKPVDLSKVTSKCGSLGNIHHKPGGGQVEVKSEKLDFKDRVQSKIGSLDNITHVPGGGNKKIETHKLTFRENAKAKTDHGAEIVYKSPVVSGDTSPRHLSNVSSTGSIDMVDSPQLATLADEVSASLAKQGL
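His-tagged recombinant human tau (exons 2, 3 and 10 included), 1 uM, was induced to fibrillize by 30 uM sodium octadecylsulfate with compound present. After 15 h at 37 C, thioflavine S fluorescence (ex 450, em 510 nm) was read.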
DNA Pol III inh – blocks replication by bacterial DNA polymerase III holoenzyme; Potency, µM (titrated, usually from 57.1 µM), for inactives: at the highest dose activity change, negative = inhibition; 71,000 tested, 0.25% active; reconstituted DNA polymerase III holoenzyme replication, biochemical; note: potency is the fitted concentration of half-maximal effect; % is set by controls: 0 for no effect and ±100 for the full control effect
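Reconstituted *E. coli* holoenzyme (0.35 nM Pol III, 1 nM beta, 154 nM SSB, 2 nM primase) was preincubated with compound for 15 min at RT. Synthesis on 1.4 nM ssM13Gori ran 35 min, then was stopped with PicoGreen/EDTA and read as dsDNA fluorescence.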
TsaE inh – displaces an ADP probe from E. coli YjeE (TsaE); AID 605; Potency, µM; 71,000 tested, 0.05% active; purified YjeE enzyme, qHTS inhibition assay
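Fluorescence polarization of a BODIPY Texas Red–ADP probe (2 uM) bound to purified YjeE (10 uM) was read after 15 min room-temperature incubation with compounds. Loss of polarization marks inhibitors; ADP serves as titrated control.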
15-hLO inh – inhibitors of human 15-lipoxygenase (ALOX15) | P16050 | 74,000 tested, 1.4% active | purified 15hLO-1, xylenol orange hydroperoxide absorbance | AID 887 | Potency, µM (doses to about 57.1 µM), without a hit: at the highest dose activity change, negative = inhibition, actives largely listed as inhibitors; note: potency is the fitted concentration of half-maximal effect; % is set by controls: 0 for no effect and ±100 for the full control effect; nearly all actives have a fitted effect of over 55% in size
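Purified human 15hLO-1 (40 nM final) in 25 mM Hepes pH 7.5, 0.01% Triton X-100 was preincubated with compound 15 min at room temperature, then reacted 6 min with 50 uM arachidonic acid; hydroperoxide detected by Fe-XO, 573/405 nm absorbance ratio.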
Hsp90 Hop PPI – changes Hsp90-Hop TPR2A binding signal, up or down. 71,000 tested, 0.44% active. AID 595. AlphaScreen TPR2A-His6 binding biotin-Hsp90 C-terminal peptide. Potency, µM (top dose mostly 57 µM), for inactives: top-dose activity change, negative = inhibition; active = well fitted curve in either direction with a large enough effect; inconclusive = small, poorly fitted or top-dose-only effect, or another doubt; note: potency is the fitted concentration of half-maximal effect; % is set by controls: 0 for no effect and ±100 for the full control effect
Active calls of the source: *; i = inactive; ? = inconclusive; / = not tested or not shown; [ ] = dose if it differs, or a comment. Unless noted, calls come from the whole dose curve; as a rule, active = well fitted curve in the direction sought with a large enough effect; inconclusive = small, poorly fitted or top-dose-only effect, or another doubt; inactive = no such curve, though single readings can be large; an effect the other way counts as inactive or inconclusive.

SMILES | Tau fil binding | DNA Pol III inh | TsaE inh | 15-hLO inh | Hsp90 Hop PPI
COc1cccc(Cn2c(=O)c(-c3ccc(Cl)cc3)nc3cnc(OC)nc32)c1 | 13µM* | -10% | i | 0% | -3%
CCCCCC[C@@H]([C@@H](C)O)n1cnc2c(N)ncnc21 | ? | -1% | i | 13µM* | 1%
CCN1CCN(Cc2cc(=O)oc3cc(C)cc(C)c23)CC1 | 14% | 0% | i | 6% | -4%
N#C/C(=C\c1ccc(O)c(O)c1)S(=O)(=O)c1ccccc1 | -1% | -6% | i | 4µM* | -21%
CCOC(=O)CCN1C(=O)[C@H]2[C@H]3[C@H](O)[C@H](O)C/C(=N/NC(=O)OCc4ccccc4)[C@@H]3CC[C@@H]2C1=O | / | / | / | 1%[11.4 µM] | /
[N-]=[N+]=N[C@@H]1[C@H](O)[C@H](CO)O[C@@H]1n1cnc2c(N)ncnc21 | -4%[11.4 µM] | -7%[11.4 µM] | i | 0%[11.4 µM] | -1%[11 µM]
c1ccc2c(c1)CCN(c1nc3cc4c(cc3s1)OCCO4)C2 | -7% | -6% | i | 4µM* | -10%
C[N+]1(C)CC[C@@H](OC(=O)[C@@](O)(c2ccccc2)C2CCCC2)C1 | -2%[25.6 µM] | -5%[25.6 µM] | i | 16%[25.6 µM] | 0%[26 µM]
CCCCCCC#CC1C=CC(Oc2ccc(C=O)cc2)C(CO)O1 (stereo not drawn) | / | / | / | -5%[11.4 µM] | /
Cc1ccc(C(=O)c2cn[nH]c2-c2cc(Cl)ccc2O)cc1 | -13% | -4% | i | 20µM* | -3%
CC(=O)NC(CCC(=O)O)C(=O)O (stereo not drawn) | / | / | / | -2% | /
CCOc1cc(C2C(C#N)=C(N)SC(N)=C2C#N)ccc1OCCN1CCOCC1 | -10% | -6% | i | ? | -14%
CC(C)=CCc1c2c(c3occ(-c4ccc(O)c(O)c4)c(=O)c3c1O)C=CC(C)(C)O2 | 3.2µM* | -18%[11.4 µM] | i | 4µM* | -6%[11 µM]
COc1ccc(OC2C=CC(C#Cc3ccccc3)OC2CO)cc1 (stereo not drawn) | / | / | / | -10%[11.4 µM] | /
COC1=CC(=O)C[C@@H](C)[C@@]12Oc1c(Cl)c(OC)cc(OC)c1C2=O | ? | -3% | i | / | -3%
O=C1C=C[C@@H](O)[C@H]2[C@@H]3C(=O)N(c4cccc(Oc5ccccc5)c4)C(=O)[C@@H]3CC[C@H]12 | / | / | / | 2%[11.4 µM] | /
COc1ccc2[nH]cc(CCNc3nc(-c4ccoc4)nc4ccccc34)c2c1 | 4µM* | 0% | i | -6% | -12%
CCCCOn1c(C)c(C(=O)OCC)c2c3nonc3ccc21 | 18% | -3% | i | -10% | 32µM*
CN(C)[C@H]1C(=O)C(C(=O)NCN2CCCC2)=C(O)[C@]2(O)C(=O)C3=C(O)c4c(O)cccc4[C@](C)(O)[C@H]3C[C@H]12 | -10%[11.4 µM] | 3.2µM* | i | -25%[11.4 µM] | -16%[11 µM]
Cc1ccc(S(=O)(=O)C(C#N)c2nc3ccccc3nc2N2CCCC2)cc1 (stereo not drawn) | 180% | -10% | i | ? | -19%
Sc1ccc2ccccc2c1CNCc1ccccc1 | 4%[11.4 µM] | -10%[11.4 µM] | i | -15%[11.4 µM] | -9%[11 µM]
CCC(C)(C)n1nnnc1CN(Cc1ccco1)Cc1cc2cc3c(cc2[nH]c1=O)OCO3 | 41% | -2% | i | 0.0079µM* | -16%
CCc1cc(N2CCOCC2)cc2c1[nH]c1ccccc12 | 25µM* | -4% | i | -28% | -15%
O=C(Nc1ccc2nc(-c3ccco3)c(-c3ccco3)nc2c1)N1CCCCCC1 | 1.3µM* | 16µM* | i | 5µM* | ?
COC(=O)C1=C(C)N=c2s/c(=C/c3cccs3)c(=O)n2C1c1cccs1 (stereo not drawn) | 1µM* | 1% | i | 5% | -4%
SMILES | Tau fil binding | DNA Pol III inh | TsaE inh | 15-hLO inh | Hsp90 Hop PPI
O=C(c1[nH]o[n+](=O)c1C(=O)c1csc2ccccc12)c1csc2ccccc12 | 2%[11.4 µM] | 10%[11.4 µM] | i | -15%[11.4 µM] | -4%[11 µM]
CC[C@@H]1[C@H]2CCCCN3[C@@H]2[C@@H](C[C@H]3[C@@H]2C[C@H](C)C(=O)O2)[C@@H]2[C@H]1OC(=O)[C@H]2C | -22% | -9% | i | / | -1%
COC(=O)c1c(C(=O)OC)c2n(c1C)Cc1ccccc1C2 | -26% | -12% | i | 7.9µM* | -4%
COc1cccc(Nc2ncc3nc(-c4ccccc4)c(=O)n(Cc4cccs4)c3n2)c1 | i | -4% | i | -10% | -2%
COc1cccc(Cn2c(=O)c(C)nc3cnc(OCc4ccccc4)nc32)c1 | 32µM* | -10% | i | -5% | 4%
CCOc1cc(NC(=O)c2ccco2)c(OCC)cc1NC(=O)Cc1cccc(OC)c1 | 10µM* | 2% | i | ? | ?
COc1ccc(C(=O)c2oc3ccccc3c2N)cc1 | 13µM* | 0% | i | -22% | 16%
COc1cc(OC)cc(C(=O)Nc2cccc(N3CCCC3)c2)c1 | 10µM* | -2% | i | ? | -29%
Nc1ccc(-c2cc(N)n(-c3ccccc3)n2)cc1 | ? | -6% | i | -7% | -11%
CO[C@H]1COC(=O)[C@H](C)NC(=O)C/C=C\[C@@H](C)[C@H](OC)COC(=O)C/C=C\[C@@H]1C | / | / | / | 5%[11.4 µM] | /
CC(C)NC(=O)c1cc(-c2ccco2)on1 | -7% | -1% | i | 2% | -1%
Cc1ccc(-n2nnnc2SCC(=O)NCCC2=CCCCC2)c(C)c1 | -6% | 1% | i | 32µM* | 11%
C=CCn1c(N)c(-c2nc3ccccc3n2C)sc1=S | 16µM* | -5% | i | -8% | -8%
CN1CCc2c(sc3c2c(=O)n(-c2ccccc2)c2nnc(SCc4ccccc4F)n32)C1 | 13µM* | -1% | i | ? | -10%
COc1ccc2cc1Oc1ccc(cc1)C[C@@H]1c3c(cc(OC)c4c3Oc3cc5c(cc3O4)CCN[C@H]5C2)CCN1C | 40%[11.4 µM] | -4%[11.4 µM] | i | 3%[11.4 µM] | -16%[11 µM]
CCOC(=O)c1oc2ccccc2c1CSc1nnc(-c2ccco2)o1 | 5% | -1% | i | -7% | 1%
O=C(O)/C=C\c1cnc[nH]1 | -8% | 11% | i | 7% | -6%
Clc1ccc(Cl)c(-c2nn3c(COc4ccccc4)nnc3s2)c1 | -13% | 0% | i | 10µM* | 0%
CC(C)c1cccc2nc3c(c([Si](C)(C)C(C)(C)C)c12)Cn1c-3cccc1=O | ? | -4% | i | / | 25%
Cc1ccc(-n2sc3ccccc3c2=O)cc1S(=O)(=O)N1CCCCC1 | -11% | -4% | ? | 0.5µM* | -21%
COc1cccc2c1C(=O)c1c(O)c3c(c(O)c1C2=O)C[C@@](O)(C(=O)CO)C[C@@H]3O[C@H]1C[C@H](N)[C@H](O)[C@H](C)O1 | / | / | / | 10% | /
O=C1C(Cl)=C(NC2CCc3ccccc32)C(=O)c2ncccc21 (stereo not drawn) | 25µM* | -6% | i | -17% | ?
CCOc1ccc2nc(C)cc(C(=O)O)c2c1 | 8% | -5% | i | 4% | 4%
O=C(O)[C@H]1CN[C@H](C(=O)O)C1 | 40µM* | -6% | i | ? | -6%
Cc1ccc(N=Nc2ccc(N)cc2C)c(S(N)(=O)=O)c1 | 4µM* | -5%[11.4 µM] | i | 3%[11.4 µM] | -9%[11 µM]
CN1CCc2c(sc3c2C(=O)NC(c2ccc4c(c2)OCO4)N3)C1 (stereo not drawn) | i | -13% | i | ? | -3%
COc1ccccc1CNc1cc(-c2ccoc2)ncn1 | 3% | 2% | i | 26% | -18%
CC(C)(C)C1CCc2c(sc3c2C(=O)NC(c2ccco2)N3)C1 (stereo not drawn) | ? | -2% | i | -30% | -9%

Compound activity (PubChem BioAssay)
